The subject of this assay is Listeria monocytogenes 10403S. The assay can be described thus: growth inhibition relative to ceftriaxone-alone control; higher = stronger potentiation of ceftriaxone growth inhibition. Conditions: 10 µM; ceftriaxone 1 ug/ml; 12 h.

± gives the standard deviation of the averaged measurements.

In the supplement of paper PMC5641865, “A screen for kinase inhibitors identifies antimicrobial imidazopyridine aminofurazans as specific inhibitors of the Listeria monocytogenes PASTA kinase PrkA” (The Journal of Biological Chemistry, 2017) one finds growth inhibition data, which are given here for 31 molecules.
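Also: End-point A600 read in BHI broth at 37 °C with 2% DMSO, inhibition computed as (1 − OD with compound plus ceftriaxone ÷ OD with ceftriaxone only) × 100.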

Take `CN(C)c1ccc2c(c1)/C(=C/Nc1ccc(S(N)(=O)=O)cc1)C(=O)N2`: the growth inhibition was found to be 1.99 ± 14%. On to `NC(=O)c1ccc2c(-c3ccnc(NCCCO)n3)c(-c3ccc(F)cc3)nn2c1`, for which the growth inhibition was -7.27 ± 16%. In the case of `N#CCNC(=O)c1ccc(-c2ccnc(Nc3ccc(N4CCOCC4)cc3)n2)cc1`, the growth inhibition is 33 ± 13%. `Oc1c2ccccc2c2c3c(cccc13)N=N2`: the growth inhibition worked out at 10.4 ± 10%. Turning to `CCS(=O)(=O)c1ccc(OC)c(Nc2ncc(-c3cccc(C(C)=O)c3)o2)c1`, the growth inhibition is 7.79 ± 2.2%. For the molecule `CC(C)c1ccc(-c2cc(-c3c[nH]nc3-c3ccccn3)ccn2)cc1`, the growth inhibition is -6.81 ± 3%. Then `Nc1nonc1-c1nc2cnccc2n1C1CCCCC1`, with 12.4 ± 3.9%; and `NS(=O)(=O)c1ccc(Nc2ncc(-c3ccccc3)o2)cc1`, with 6.88 ± 6.9%; and `OCCCNc1nccc(-c2c(-c3ccc(F)cc3)nn3cc(C(F)(F)F)ccc23)n1`, with 15.6 ± 7.1%.

As for `CS(=O)(=O)CCNCc1coc(-c2ccc3ncnc(Nc4ccc(OCc5ccccc5)cc4)c3c2)c1`, the growth inhibition amounted to 4.98 ± 4.3%. In the case of `CC(C)(O)CC(=O)NCCn1ccc2ncnc(Nc3ccc(Oc4cccc(C(F)(F)F)c4)c(Cl)c3)c21`, the growth inhibition stood at 98.62 ± 0.75%.

`Cc1nc(N)sc1-c1ccnc(Nc2ccc(N3CCOCC3)cc2)n1`: the growth inhibition is -5.25 ± 7.3%. `C=CC(=O)N1CCC[C@@H](n2nc(-c3ccc(Oc4ccccc4)cc3)c3c(N)ncnc32)C1`: the growth inhibition is 42.1 ± 24%.

With `CCS(=O)(=O)c1ccc(OC)c(Nc2ncc(-c3ccccc3Cl)o2)c1`, the growth inhibition is -2.57 ± 15%. In the case of `CC[C@H](Nc1ncnc2[nH]cnc12)c1nc2cccc(F)c2c(=O)n1-c1ccccc1`, the growth inhibition was found to be 21.7 ± 23%.

With `CCc1cccc(CC)c1/C=C/c1cncc(C(=O)NC)c1`, the growth inhibition turned out to be 14.6 ± 2.7%. Regarding `Cc1csc(-c2nnc(Nc3ccc(Oc4ncccc4-c4ccnc(N)n4)cc3)c3ccccc23)c1`, the growth inhibition came out at 64 ± 34%.

For the molecule `CCCN1CCCC(c2ccc(Nc3nc(Nc4cc(F)ccc4C(N)=O)c4cc[nH]c4n3)c(OC)c2)C1` (stereo unspecified), the growth inhibition is 1.46 ± 6.2%. As for `COC(=O)Nc1ccc(-c2nc(N3CCOCC3)c3cnn(C4CCN(C(=O)OC)CC4)c3n2)cc1`, the growth inhibition was -59.1 ± 10%. As for `CCCNC(=O)Nc1ccc(Oc2ncnc3cc(OC)c(OC)cc23)cc1Cl`, the growth inhibition came out at 12.7 ± 1.9%. As for `NC(=O)c1sc(-n2cnc3cc(C(F)(F)F)ccc32)cc1OCc1ccccc1Br`, the growth inhibition was -7.84 ± 1.8%. In the case of `CCOc1nccc2c1nc(-c1nonc1N)n2CC`, the growth inhibition was 13.6 ± 0.53%.

For the molecule `COc1ccc(C2=C(N3CCc4ccccc43)C(=O)NC2=O)cc1`, the growth inhibition is -2.53 ± 0.37%.

For `NC(=O)c1ccc(N(C(N)=O)c2c(F)cccc2F)nc1-c1ccc(F)cc1F`, the growth inhibition was determined as 3.69 ± 12%. In the case of `Cc1ccc(C(=O)NC2CC2)cc1-c1ccc2[nH]ncc2c1`, the growth inhibition turned out to be 8.37 ± 0.62%. In the case of `CCn1c(-c2nonc2N)nc2ccccc21` it was -9.18 ± 6.6%; in that of `COc1cc2c(cc1Nc1nc(Nc3ccsc3C(N)=O)c3cc[nH]c3n1)N(C(=O)CN(C)C)CCC2(C)C`, -4.89 ± 0.71%; in that of `CN(C)CCNC(=O)Nc1ccc(N(C)c2ccnc(Nc3ccc(CS(C)(=O)=O)cc3)n2)cc1`, -2.69 ± 2%. Take `Cc1cc(Nc2cc(CN3CCOCC3)c3nc(C)c(Cc4ccc(Cl)cc4F)n3n2)n[nH]1`: the growth inhibition is 12 ± 6.8%.

Regarding `Fc1cccc(COc2ccc(Nc3ncnc4sc(-c5ccco5)cc34)cc2Cl)c1`, the growth inhibition amounted to 6.89 ± 3.7%. As for `c1ccc(-c2n[nH]cc2-c2ccnc(-c3ccc(OCCn4ccnc4)cc3)c2)nc1`, the growth inhibition was -3.25 ± 8%.
